# Experimental data from PubChem BioAssay.
# The source made the active and inactive calls. Unless noted, how the calls were made is not given here.
# Legend:
# [1] = tested on: Wnt5a (protein binding on small-molecule microarray); assay: small molecules binding Wnt5a protein – biophysical, small-molecule microarray, 635/667 nm fluorescence, primary screen (AID 1142); details: 635 nm fluorescence, higher = more signal;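 further: fluorescence read at 667 nm with signal to noise per printed feature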
# [2] = ATP-based viability of Huh7 replicon cells – cell-based, CellTiter-Glo luminescence, basal, 48 h, cytotoxicity control for HCV replication inhibitor project, primary screen (AID 1143); details: higher = more signal, called active from +8 up or from −8 down;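 further: Huh7 hepatoma cells carrying a hepatitis C replication reporter with no stimulus; test concentration not given here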
# [3] = Pseudomonas biofilm growth suppression – PAO1 strain, BacTiter-Glo luminescence, LB-PBS, primary screen (AID 1144); details: P. aeruginosa PAO1 biofilm, 12 h, higher = more signal
# [4] = basal CRE-LacZ reporter activity in PC12 – cell-based, unstimulated, primary screen (AID 1145); details: no forskolin, luminescence, 4.5 h, higher = more signal, called active from +8 up or from −8 down
# [5] = forskolin-driven CRE-LacZ activity in PC12 – cell-based, CRE-LacZ reporter, forskolin-stimulated, primary screen (AID 1146); details: luminescence, 4.5 h, higher = more signal, called active from +8 up or from −8 down;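 further: PC12 cells with 6xCRE LacZ reporter stimulated by forskolin 10 µM; beta-galactosidase reporter signal reflecting CREB driven transcription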
# [6] = target: Streptavidin (Streptomyces avidinii) (UniProt P22629); assay: compounds binding control protein streptavidin – biophysical, small-molecule microarray, 635/667 nm fluorescence, artefact control for SMM compound annotation, primary screen (AID 1147); details: higher = more signal;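 further: signal reflects streptavidin binding to arrayed compounds as a control protein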
# [7] = probe aInhba binding on compound microarray – biochemical, small-molecule microarray, 635/667 nm fluorescence, primary screen (AID 1148); details: higher = more signal;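 further: score merges 667nm spot fluorescence with signal-to-noise for antibody binding to printed compounds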
# [8] = target: Torsin-1A (Homo sapiens) (UniProt O14656); assay: TOR1A wild-type binding on microarray – cell lysate, small-molecule microarray, lysate, 635/667 nm, primary screen (AID 1149); details: COS7 hTOR1A-WT lysate, 635 nm fluorescence, higher = more signal
# [9] = target: Torsin-1A (Homo sapiens) (UniProt O14656); assay: torsin A mutant lysate binding on microarrays – cell lysate, small-molecule microarray, COS7 lysate, 635/667 nm fluorescence, primary screen (AID 1150); details: COS7 hTOR1A mutant lysate, 635 nm fluorescence, higher = more signal;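 further: score pools 667 nm emission and signal to noise measuring lysate protein binding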
# [10] = tested on: Sonic hedgehog protein (Shh); assay: Sonic hedgehog microarray binding compounds – biochemical, small-molecule microarray, 635/667 nm fluorescence, primary screen (AID 1151); details: 635 nm fluorescence, higher = more signal;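 further: Shh protein binding to compounds spotted on small-molecule microarray slides; score combines spot fluorescence intensity with signal-to-noise across triplicate slides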
# [11] = optical density shifts of acrAB sulA E. coli – strain DRC41, OD650, 48 h, E. coli filamentation inducer project, primary screen (AID 1152); details: higher = more signal, called active from +8 up or from −8 down;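 further: E. coli MC1000 strain DRC41 lacking acrAB efflux pump and sulA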
# [12] = probe aLefty1 binding on compound microarray – biochemical, small-molecule microarray, 635/667 nm fluorescence, primary screen (AID 1153); details: higher = more signal;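 further: score merges spot fluorescence with signal-to-noise ratio from the scanned slide images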
# [13] = plasmodial surface anion channel blockers, osmotic lysis – cell-based, P. falciparum Indochina, OD700, 1 h, primary screen (AID 1154); details: P. falciparum Indochina infected RBC osmotic lysis, higher = more signal, called active from +8 up or from −8 down
# [14] = plasmodial surface anion channel blockers, osmotic lysis – cell-based, P. falciparum Indochina, OD700, 2 h, primary screen (AID 1155);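 further: lysis reports solute entry through the parasite surface anion channel PSAC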; details: P. falciparum Indochina infected erythrocytes, higher = more signal, called active from +8 up or from −8 down
# [15] = changes in parasitized red cell lysis, either direction – P. falciparum Indochina, OD700, 3 h, PSAC antagonist project, primary screen (AID 1156); details: P. falciparum-infected erythrocytes, osmotic lysis, higher = more signal, called active from +8 up or from −8 down
# [16] = plasmodial surface anion channel blockers, osmotic lysis – cell-based, P. falciparum Indochina, OD700, 18 h, primary screen (AID 1157); details: P. falciparum Indochina infected erythrocytes, osmotic lysis OD700, 18 h; higher = more signal, called active from +8 up or from −8 down
# [17] = S6 kinase pathway phospho-S6 level changes – cell-based, A549, cytoblot, luminescence, serum-stimulated, primary screen (AID 1158); details: 5 h, higher = more signal;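 further: serum-stimulated A549 lung adenocarcinoma cells; signal is phosphorylated S6 detected by cytoblot immunostaining with HRP secondary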
# [18] = target: NADPH oxidase 2 (Homo sapiens) (UniProt P04839); assay: compounds shifting NOX2 Amplex Red fluorescence – cell-based, HEK293-NOX2, PMA-stimulated, NOX inhibitor project, primary screen (AID 1159); details: 45 min, higher = more signal, called active from +8 up or from −8 down; further: test concentration not given here
# [19] = target: NADPH oxidase 4 (Homo sapiens) (UniProt Q9NPH5); assay: compounds shifting NOX4 Amplex Red fluorescence – cell-based, HEK293-NOX4, tetracycline-induced, NOX inhibitor project, primary screen (AID 1160); details: HEK293-NOX4, Amplex Red H2O2 fluorescence, 45 min; higher = more signal, called active from +8 up or from −8 down
# [20] = target: NADPH oxidase 5 (Homo sapiens) (UniProt Q96PH1); assay: compounds shifting NOX5 Amplex Red fluorescence – cell-based, HEK293-NOX5, NOX inhibitor project, primary screen (AID 1161); details: HEK293-NOX5, ionomycin, 45 min, higher = more signal
# Chain of NADPH oxidase 5 (Homo sapiens) (Q96PH1 whole entry, looked up): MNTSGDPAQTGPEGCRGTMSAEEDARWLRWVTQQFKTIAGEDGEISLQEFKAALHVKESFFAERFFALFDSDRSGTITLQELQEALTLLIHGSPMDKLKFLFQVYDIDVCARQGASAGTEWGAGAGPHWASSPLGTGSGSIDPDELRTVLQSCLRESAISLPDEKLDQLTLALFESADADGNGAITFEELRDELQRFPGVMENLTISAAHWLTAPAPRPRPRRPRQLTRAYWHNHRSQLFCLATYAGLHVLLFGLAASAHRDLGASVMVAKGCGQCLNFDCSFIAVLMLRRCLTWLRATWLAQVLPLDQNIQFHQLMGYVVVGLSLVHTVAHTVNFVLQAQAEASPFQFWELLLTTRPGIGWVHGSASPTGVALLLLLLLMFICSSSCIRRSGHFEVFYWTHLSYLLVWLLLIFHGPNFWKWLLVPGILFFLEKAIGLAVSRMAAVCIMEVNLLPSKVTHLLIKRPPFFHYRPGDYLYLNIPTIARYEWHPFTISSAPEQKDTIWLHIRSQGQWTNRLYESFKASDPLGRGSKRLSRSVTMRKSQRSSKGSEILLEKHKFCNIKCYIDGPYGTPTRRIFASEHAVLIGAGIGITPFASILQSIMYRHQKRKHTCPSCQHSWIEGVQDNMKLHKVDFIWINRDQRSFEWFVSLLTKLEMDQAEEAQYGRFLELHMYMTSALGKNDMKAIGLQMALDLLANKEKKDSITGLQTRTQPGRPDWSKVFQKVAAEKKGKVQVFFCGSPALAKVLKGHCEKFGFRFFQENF
# Chain of Streptavidin (Streptomyces avidinii) (P22629 whole entry, looked up): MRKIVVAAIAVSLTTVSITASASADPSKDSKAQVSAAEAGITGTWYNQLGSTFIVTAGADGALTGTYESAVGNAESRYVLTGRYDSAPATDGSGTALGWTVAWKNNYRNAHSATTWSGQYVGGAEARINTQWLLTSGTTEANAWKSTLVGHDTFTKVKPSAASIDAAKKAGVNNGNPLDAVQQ
# Chain of NADPH oxidase 2 (Homo sapiens) (P04839 whole entry, looked up): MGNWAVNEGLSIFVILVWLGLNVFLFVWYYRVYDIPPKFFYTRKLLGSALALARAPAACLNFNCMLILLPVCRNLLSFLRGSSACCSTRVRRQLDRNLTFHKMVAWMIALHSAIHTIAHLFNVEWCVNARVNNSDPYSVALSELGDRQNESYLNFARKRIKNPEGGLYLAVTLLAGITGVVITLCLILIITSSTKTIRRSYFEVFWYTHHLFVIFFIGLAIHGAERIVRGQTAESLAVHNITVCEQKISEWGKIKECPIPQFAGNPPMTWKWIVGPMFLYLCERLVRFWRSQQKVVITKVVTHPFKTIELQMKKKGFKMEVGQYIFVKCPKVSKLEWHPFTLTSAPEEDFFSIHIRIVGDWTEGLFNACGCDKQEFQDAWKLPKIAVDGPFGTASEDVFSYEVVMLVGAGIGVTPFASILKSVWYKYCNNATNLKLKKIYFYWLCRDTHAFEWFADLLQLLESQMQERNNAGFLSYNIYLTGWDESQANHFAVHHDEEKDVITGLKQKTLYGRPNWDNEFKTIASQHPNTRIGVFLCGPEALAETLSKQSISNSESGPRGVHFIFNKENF
# Chain of NADPH oxidase 4 (Homo sapiens) (Q9NPH5 whole entry, looked up): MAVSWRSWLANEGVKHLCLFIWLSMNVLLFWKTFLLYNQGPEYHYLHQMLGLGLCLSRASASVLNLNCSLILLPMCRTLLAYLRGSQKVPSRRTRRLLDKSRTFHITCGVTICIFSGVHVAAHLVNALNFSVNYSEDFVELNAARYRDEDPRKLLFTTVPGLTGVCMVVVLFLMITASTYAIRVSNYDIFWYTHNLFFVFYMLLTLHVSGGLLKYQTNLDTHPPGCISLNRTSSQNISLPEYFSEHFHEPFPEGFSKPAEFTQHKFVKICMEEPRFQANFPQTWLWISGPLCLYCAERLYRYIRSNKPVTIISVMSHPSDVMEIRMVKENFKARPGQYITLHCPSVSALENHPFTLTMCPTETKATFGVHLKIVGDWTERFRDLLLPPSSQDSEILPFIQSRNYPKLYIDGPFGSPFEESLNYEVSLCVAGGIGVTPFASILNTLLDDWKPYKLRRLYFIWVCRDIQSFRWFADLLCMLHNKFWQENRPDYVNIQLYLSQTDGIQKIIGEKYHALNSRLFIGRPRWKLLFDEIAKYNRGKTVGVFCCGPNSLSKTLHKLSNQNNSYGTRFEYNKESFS
# Chain of Torsin-1A (Homo sapiens) (O14656 whole entry, looked up): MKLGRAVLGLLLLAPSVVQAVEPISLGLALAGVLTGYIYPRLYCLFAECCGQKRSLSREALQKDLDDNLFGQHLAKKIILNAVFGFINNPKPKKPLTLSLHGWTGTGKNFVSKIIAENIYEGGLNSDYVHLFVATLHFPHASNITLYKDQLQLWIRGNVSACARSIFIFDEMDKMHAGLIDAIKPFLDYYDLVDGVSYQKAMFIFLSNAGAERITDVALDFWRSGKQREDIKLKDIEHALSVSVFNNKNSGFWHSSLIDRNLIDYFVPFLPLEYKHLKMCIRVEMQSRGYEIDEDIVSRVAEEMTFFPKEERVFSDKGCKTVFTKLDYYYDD
Structure (SMILES),composite z-score [1],z-score [2],z-score [3],z-score [4],z-score [5],composite z-score [6],composite z-score [7],composite z-score [8],composite z-score [9],composite z-score [10],z-score [11],composite z-score [12],z-score [13],z-score [14],z-score [15],z-score [16],z-score [17],z-score [18],z-score [19],z-score [20]
Cc1cc(C)cc(N2C(=O)CSC2c2cccc([N+](=O)[O-])c2)c1 (stereo not given),0.423,-0.894 (inactive),0.75 (inactive),-0.438 (inactive),-1.04 (inactive),1.2,0.0506,0.337,0.526,0.899,0.421 (inactive),-0.0046,0.385 (inactive),-0.414 (inactive),0.652 (inactive),-0.237 (inactive),-0.261,-1.02 (inactive),-0.364 (inactive),0.483
NC(=O)N1C(=O)C2C(C1=O)C1C=C(CCCO)C2C(c2cccs2)N1Cc1cccc(OC(F)(F)F)c1 (stereo not given),-0.0995,-2.32 (inactive),0.818 (inactive),0.0704 (inactive),-0.461 (inactive),0.035,-0.114,0.726,0.981,1.4,-0.19 (inactive),0.135,8.85 (active),1.42 (inactive),-0.569 (inactive),0.872 (inactive),0.323,2.15 (inactive),0.0752 (inactive),-1.12
COCCCNC(=O)[C@@]1(Sc2ccc(C)cc2)CC(=O)N(C2CCCCC2)[C@@H]1c1ccc(CO)cc1,0.0421,-0.0515 (inactive),-0.319 (inactive),0.118 (inactive),1.7 (inactive),-0.749,-0.154,-1.51,-0.424,-0.911,-0.204 (inactive),0.0209,0.309 (inactive),0.17 (inactive),0.0051 (inactive),0.326 (inactive),0.0394,0.175 (inactive),-0.512 (inactive),-1.3
COC(=O)C(CC#Cc1ccc2c(c1)[C@]1(C(=O)N2)[C@H](c2ccccc2OCCO)N2[C@H](c3ccccc3)[C@H](c3ccccc3)OC(=O)[C@H]2[C@@H]1C(=O)NC[C@H](O)c1ccccc1)C(=O)OC,0.572,-3.75 (inactive),-1.26 (inactive),-0.168 (inactive),0.717 (inactive),0.0979,-0.199,0.951,0.68,1.22,0.345 (inactive),0.964,2.45 (inactive),1.18 (inactive),0.984 (inactive),0.957 (inactive),1.54,1.63 (inactive),1.03 (inactive),1.34
NC(=O)NCC#Cc1ccc2c(c1)[C@]1(C(=O)N2)[C@H](C(=O)NC[C@H](O)c2ccccc2)[C@H]2C(=O)O[C@H](c3ccccc3)[C@H](c3ccccc3)N2[C@@H]1c1ccc(OCCO)cc1,0.496,0.546 (inactive),-0.223 (inactive),-0.698 (inactive),-0.535 (inactive),0.661,0.185,-0.0075,-0.002,0.728,0.851 (inactive),0.157,4.47 (inactive),1.72 (inactive),1.55 (inactive),0.49 (inactive),0.0785,1.59 (inactive),0.849 (inactive),0.737
